Screens as filed in PubChem.
Only some compounds are listed: those with a hit (about 2.9% of all), similar ones and a draw of the others.
ADAM17 inh: ADAM17 inhibitors, primary screen, biochemical, QFRET. recombinant ADAM17, EDANS/DABCYL FRET peptide cleavage. inhibition, % at 6.95 µM. 0.83% of 370,000 active. AID 720648, 2013;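 active = inhibition above the mean of compounds lying between control limits plus 3 SD, set per campaign, cut at about 8.5% in these data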;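 note: 0% = DMSO-only wells as the low control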
PLC-gamma1 inh: PLC-gamma1 enzyme inhibitors, primary screen, biochemical, fluorescence, purified enzyme | 1-phosphatidylinositol 4,5-bisphosphate phosphodiesterase gamma-1 (Homo sapiens), P19174 | fluorogenic substrate | inhibition, % at 12.2 µM | 0.84% of 370,000 active; in the data active = inhibition above about 9.5%
Target sequence (P19174 whole entry, looked up): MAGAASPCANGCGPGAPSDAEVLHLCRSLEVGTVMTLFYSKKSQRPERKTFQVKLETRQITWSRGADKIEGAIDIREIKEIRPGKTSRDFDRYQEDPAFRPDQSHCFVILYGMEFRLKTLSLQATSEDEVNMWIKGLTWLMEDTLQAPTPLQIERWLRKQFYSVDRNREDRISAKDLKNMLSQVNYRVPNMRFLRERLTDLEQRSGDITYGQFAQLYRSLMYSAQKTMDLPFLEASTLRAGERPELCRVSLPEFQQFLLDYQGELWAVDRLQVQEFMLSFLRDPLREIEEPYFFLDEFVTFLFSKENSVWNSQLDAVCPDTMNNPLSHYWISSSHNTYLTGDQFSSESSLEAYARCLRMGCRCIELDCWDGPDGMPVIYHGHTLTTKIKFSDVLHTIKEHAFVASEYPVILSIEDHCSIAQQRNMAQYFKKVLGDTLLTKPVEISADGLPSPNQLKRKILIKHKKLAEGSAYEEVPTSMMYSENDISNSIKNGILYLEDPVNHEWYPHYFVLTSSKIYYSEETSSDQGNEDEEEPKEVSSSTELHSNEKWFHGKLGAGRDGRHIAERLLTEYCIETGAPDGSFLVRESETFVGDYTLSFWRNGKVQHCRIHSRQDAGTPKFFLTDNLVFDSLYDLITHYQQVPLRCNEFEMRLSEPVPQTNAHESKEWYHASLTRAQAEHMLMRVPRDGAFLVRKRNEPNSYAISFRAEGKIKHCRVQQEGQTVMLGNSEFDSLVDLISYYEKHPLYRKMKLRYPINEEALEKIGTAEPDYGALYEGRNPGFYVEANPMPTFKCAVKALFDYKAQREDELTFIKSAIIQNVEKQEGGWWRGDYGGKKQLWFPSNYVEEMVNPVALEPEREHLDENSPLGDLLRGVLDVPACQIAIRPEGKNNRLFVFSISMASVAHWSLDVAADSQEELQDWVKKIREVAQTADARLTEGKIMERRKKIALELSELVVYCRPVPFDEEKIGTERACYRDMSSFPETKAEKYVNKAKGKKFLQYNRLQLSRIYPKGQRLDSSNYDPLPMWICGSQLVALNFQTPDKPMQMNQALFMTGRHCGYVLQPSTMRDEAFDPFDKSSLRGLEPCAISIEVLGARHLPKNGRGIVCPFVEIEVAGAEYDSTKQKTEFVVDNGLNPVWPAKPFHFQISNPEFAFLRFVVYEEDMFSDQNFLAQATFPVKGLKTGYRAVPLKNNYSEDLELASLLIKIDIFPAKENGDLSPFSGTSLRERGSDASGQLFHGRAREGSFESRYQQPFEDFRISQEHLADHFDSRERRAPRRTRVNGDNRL
ADAM10 inh: human ADAM10 inhibitors, primary screen, biochemical, QFRET, HTS. inhibition, % at 7 µM. 0.62% of 370,000 active. Disintegrin and metalloproteinase domain-containing protein 10 (Homo sapiens), O14672. recombinant ADAM10, EDANS/DABCYL FRET peptide cleavage, 3 h. AID 720582, 2013;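 active = inhibition above a per-campaign cutoff equal to the mean of compounds falling between control-based bounds plus 3 SD, cut at about 20% in these data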;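 note: 0% = DMSO wells while the 100% control is not disclosed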
PLCb3 inh: human PLC-beta3 inhibitors, primary screen, biochemical, fluorescence | 1-phosphatidylinositol 4,5-bisphosphate phosphodiesterase beta-3 (Homo sapiens), Q01970 | Purified PLC-beta3, fluorogenic substrate | inhibition, % at 12.2 µM | 0.18% of 370,000 active | AID 720704, 2013; in the data active = inhibition above about 11%;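 note: 0% = median of compound wells on plate and 100% = full blocker control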
KLK7 zymogen act: proKLK7 zymogen activators, primary screen, biochemical, fluorescence intensity | purified proKLK7, EDANS-DABCYL substrate fluorescence; 100% is mature enzyme control, 0% vehicle | 0.9% of 370,000 active | Kallikrein-7 (Homo sapiens), P49862 | activation, % at 7 µM;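 active = activation above the mean of all tested compounds plus 3 SD, computed per campaign excluding outliers beyond control limits, cut at about 13% in these data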
proKLK7 act conf: proKLK7 zymogen activators, confirmation, biochemical, fluorescence intensity, triplicate | activation, % at 7 µM | shares compounds with KLK7 zymogen act | AID 686949, 2013 | 68% of 3,200 active | purified proKLK7, EDANS-DABCYL substrate fluorescence; scaled: vehicle 0, mature enzyme 100;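 active = activation, as change over the incubation, above the mean of all tested compounds plus 3 SD, cut at about 13% in these data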
EDANS-DABCYL int: EDANS-DABCYL substrate optical interference, artefact control for kallikrein-7 zymogen activator project, biochemical, fluorescence intensity, high throughput. AID 686952, 2013. 80% of 3,200 active. shares compounds with KLK7 zymogen act. activation, % at 7 µM. no enzyme, 4 h; solvent 0%, active enzyme control 100%;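 active = activation above the all-compound mean plus 3 SD, ignoring values outside control-based bounds, cut at about 4.8% in these data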;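 note: value is the 4 h activation minus the activation read at time zero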
EDANS interf: EDANS fluorescence interference in dose response, no enzyme; shares compounds with KLK7 zymogen act; EDANS-DABCYL peptide fluorescence interference; EC50, µM; 20% of 250 active; AID 720493;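 active = compounds that raise the fluorescence signal in this interference counterscreen, with EC50 at or below 10 µM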;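 note: intact quenched peptide substrate alone read at 355 nm excitation and 520 nm emission; signal is fluorescence gain from T0 to T4 after four hours at room temperature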
* hit, by the source's call.

How did COC(=O)[C@H](C(C)C)N1Cc2nnn(Cc3ccccc3)c2-c2cc(F)ccc2S1(=O)=O do in these assays?
ADAM17 inh: 0.1; PLC-gamma1 inh: 1.2; ADAM10 inh: 0.9; PLCb3 inh: 1.3; KLK7 zymogen act: 0.1

How did Clc1ccc(CN2CCN(c3ncc(Cc4ccccc4)cn3)CC2)c(Cl)c1 do in these assays?
ADAM17 inh: -8.6; PLC-gamma1 inh: 0.1; ADAM10 inh: -19.0; PLCb3 inh: -0.7; KLK7 zymogen act: 1.1

What do the screens show for `NC1=[N+](Cc2ccccc2)C[C@H]2C(=C3CCCC[C@H]3n3c(=O)n(-c4ccccc4)c(=O)n32)N1`?
ADAM17 inh: 1.1; PLC-gamma1 inh: -1.6; ADAM10 inh: 3.3; PLCb3 inh: 2.5; KLK7 zymogen act: -0.1

Results for COc1cc2c(cc1OC)C(=O)CCS2 ?
ADAM17 inh: -87.5; PLC-gamma1 inh: -364.3; ADAM10 inh: -238.2; PLCb3 inh: -485.4; KLK7 zymogen act: 14.3*; proKLK7 act conf: 15.7*; EDANS-DABCYL int: 22.0*

How did COc1ccc(Cn2c(N)c(C#N)c3nc4ccccc4nc32)cc1 do in these assays?
ADAM17 inh: inactive; PLC-gamma1 inh: inactive; ADAM10 inh: inactive; PLCb3 inh: inactive; KLK7 zymogen act: 7.4

What do the screens show for `O=C1c2cnc3ncnn3c2CC2c3ccccc3CCN12` (stereo not drawn)?
ADAM17 inh: -196.7; PLC-gamma1 inh: -47.8; ADAM10 inh: inactive; PLCb3 inh: -53.8; KLK7 zymogen act: 100.9*; proKLK7 act conf: 195.5*; EDANS-DABCYL int: 178.9*

What do the screens show for `COc1ccc2ccccc2c1C=NNC(=O)c1cc(-c2ccc(C)cc2)n[nH]1`?
ADAM17 inh: -20.5; PLC-gamma1 inh: -20.3; ADAM10 inh: -40.0; PLCb3 inh: -23.9; KLK7 zymogen act: 40.8*; proKLK7 act conf: -22.7; EDANS-DABCYL int: -17.6

What do the screens show for `Cc1ccc2nc(NC(=O)c3cccs3)sc2c1`?
ADAM17 inh: -58.4; PLC-gamma1 inh: -66.8; ADAM10 inh: -313.4; PLCb3 inh: -93.1; KLK7 zymogen act: 27.0*; proKLK7 act conf: 4.3; EDANS-DABCYL int: 11.6*

How did NC(=O)CC(NC(=O)Cc1cccc2ccccc12)c1ccc(N2CCC(N3CCCCC3)CC2)c([N+](=O)[O-])c1 (stereo not drawn) do in these assays?
ADAM17 inh: -1.0; PLC-gamma1 inh: 2.0; ADAM10 inh: -0.8; PLCb3 inh: 4.0; KLK7 zymogen act: 0.2

How did CCOCCC(=O)Nc1ccc2c(c1)c(=O)n(C)n2CC=C(C)C do in these assays?
ADAM17 inh: -456.6; PLC-gamma1 inh: -277.4; ADAM10 inh: inactive; PLCb3 inh: -356.6; KLK7 zymogen act: 25.7*; proKLK7 act conf: 15.0*; EDANS-DABCYL int: 17.2*

What do the screens show for `COC(=O)C[C@H]1CC[C@@H]2[C@H](COc3ccc(NC(=O)C(C)C)cc3C(=O)N2C)O1`?
ADAM17 inh: -4.1; PLC-gamma1 inh: 7.8; ADAM10 inh: -7.1; PLCb3 inh: 3.9; KLK7 zymogen act: 0.3

What do the screens show for `COc1ccc2cc(C(=O)C3CCCN(Cc4cccc(C)n4)C3)ccc2c1` (stereo not drawn)?
ADAM17 inh: -264; PLC-gamma1 inh: -459; ADAM10 inh: inactive; PLCb3 inh: inactive; KLK7 zymogen act: 45*; proKLK7 act conf: -19; EDANS-DABCYL int: -20

Results for O=C1OC(c2ccc(F)cc2)=N/C1=C\c1ccc(Br)o1 ?
ADAM17 inh: 1.1; PLC-gamma1 inh: 2.5; ADAM10 inh: -8.3; PLCb3 inh: -4.7; KLK7 zymogen act: 0.4

What do the screens show for `O=C1NC(Cc2ccccc2)c2nc3ccc(F)cc3c(=O)n2-c2ccccc21` (stereo not drawn)?
ADAM17 inh: -0.9; PLC-gamma1 inh: 0.0; ADAM10 inh: 9.0; PLCb3 inh: -0.9; KLK7 zymogen act: 0.5

Results for O=C(NCCO)c1cccc(-c2cnc3cccnn23)c1 ?
ADAM17 inh: inactive; PLC-gamma1 inh: inactive; ADAM10 inh: inactive; PLCb3 inh: inactive; KLK7 zymogen act: 53.5*; proKLK7 act conf: 37.7*; EDANS-DABCYL int: 37.1*

How did C=CCN(CC=C)c1nc2ccccc2nc1C(C#N)C(=O)OC(C)C (stereo not drawn) do in these assays?
ADAM17 inh: -229.4; PLC-gamma1 inh: -298.4; ADAM10 inh: inactive; PLCb3 inh: -386.6; KLK7 zymogen act: 18.7*; proKLK7 act conf: 22.3*; EDANS-DABCYL int: 22.0*

What do the screens show for `Cc1nnc(NC(=O)c2cc(-c3ccco3)nc3ccccc23)s1`?
ADAM17 inh: -74.2; PLC-gamma1 inh: inactive; ADAM10 inh: -248.1; PLCb3 inh: inactive; KLK7 zymogen act: 23.5*; proKLK7 act conf: 4.5; EDANS-DABCYL int: 9.9*

Results for CC(C)(C)OC(=O)N1CCC(N[C@@H](Cc2c[nH]c3ccccc23)C(=O)NCC(c2ccccc2)c2ccccc2)(C(=O)NC2CCCCC2)CC1 ?
ADAM17 inh: 6.2; PLC-gamma1 inh: -0.1; ADAM10 inh: 14.3; PLCb3 inh: 1.7

How did COc1cccc(/C=C/C(=O)Nc2ccc(C(=O)Nc3cccc(S(N)(=O)=O)c3)cc2)c1OC do in these assays?
ADAM17 inh: -171.9; PLC-gamma1 inh: -260.0; ADAM10 inh: -390.6; PLCb3 inh: -417.9; KLK7 zymogen act: 76.9*; proKLK7 act conf: 79.0*; EDANS-DABCYL int: 82.6*

How did CCc1cc2c(COC(=O)c3cccc(S(C)(=O)=O)c3)cc(=O)oc2cc1O do in these assays?
ADAM17 inh: -158.1; PLC-gamma1 inh: -252.1; ADAM10 inh: -391.1; PLCb3 inh: -398.1; KLK7 zymogen act: 507.6*; proKLK7 act conf: 567.6*; EDANS-DABCYL int: 558.8*

Results for CC(C)NC(=O)c1cc(C2CCCCN2C(=O)c2ccc(C#N)cc2)on1 (stereo not drawn) ?
ADAM17 inh: -0.9; PLC-gamma1 inh: 1.2; ADAM10 inh: -3.3; PLCb3 inh: 4.7; KLK7 zymogen act: 0.0

Results for CC(C)CNC(=O)OCc1cn(Cc2cc(F)cc(F)c2)nn1 ?
ADAM17 inh: -1.8; PLC-gamma1 inh: 2.2; ADAM10 inh: -4.0; PLCb3 inh: 0.8; KLK7 zymogen act: -0.2

How did Cc1ccccc1C(=O)NCC(C)NC(=O)c1ccccc1C (stereo not drawn) do in these assays?
ADAM17 inh: -0.3; PLC-gamma1 inh: -0.2; ADAM10 inh: -2.0; PLCb3 inh: -4.4; KLK7 zymogen act: 0.5

Results for CCOCCCNC(=S)Nc1ccc2nc(N3CCCC3)cc(C)c2c1 ?
ADAM17 inh: -165.3; PLC-gamma1 inh: -186.8; ADAM10 inh: inactive; PLCb3 inh: -238.7; KLK7 zymogen act: 17.2*; proKLK7 act conf: 8.3; EDANS-DABCYL int: 12.2*

Results for CC1(c2nnnn2C2CCCCC2)CCC(=O)N1Cc1ccc2c(c1)OCO2 (stereo not drawn) ?
ADAM17 inh: -1.3; PLC-gamma1 inh: 3.6; ADAM10 inh: -5.4; PLCb3 inh: 4.6; KLK7 zymogen act: 0.6
